Reference: PubChem BioAssay (NCATS)
Results filed as inconclusive are left out. Calls of active or inactive are those of the source. Unless noted, calls follow the shape of the dose curve; as a rule, active = well fitted curve in the direction sought with a large enough effect; inconclusive = small, poorly fitted or top-dose-only effect, or another doubt; inactive = no such curve, though single readings can be large; an effect the other way counts as inactive or inconclusive.

Key:
CP266 = assay: qHTS profiling for inhibitors of Plasmodium falciparum proliferation (AID 504749); also: nearly all actives have a fitted effect of over 60% in size; conditions: P. falciparum in erythrocytes, SYBR Green DNA, 72 h; series mostly up to 28.7 µM
Summary of the method: (§1)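 Infected RBCs, 0.3% parasitemia/2.5% Hct final; cpd 72 h, 37 C, 5% CO2; lysis buffer with saponin/triton/SYBR Green I, o/n RT dark; FI 485/535; norm. to artemisinin (0.29 uM) and DMSO.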

CP297 = assay: as above; conditions: P. falciparum in erythrocytes, SYBR Green DNA, 72 h; series mostly up to 28.7 µM
Summary of the method: as §1

PC15 = assay: as above; conditions: P. falciparum in erythrocytes, SYBR Green DNA, 72 h; series mostly up to 28.7 µM
Summary of the method: as §1

PC49 = assay: as above; conditions: P. falciparum in erythrocytes, SYBR Green DNA, 72 h; series mostly up to 28.7 µM
Summary of the method: as §1

[1] = molecular target: Cytochrome P450 3A4 (Homo sapiens) (UniProt P08684); assay: Cytochrome P450 family 3 subfamily A member 4 (CYP3A4) small molecule antagonists: luciferase qHTS assay (AID 1645841; active = well fitted curve in the direction sought with a large enough effect in the repeat runs; an effect the other way counts as inactive or inconclusive; also: nearly all actives have a fitted effect of over 45% in size); conditions: P450-Glo CYP3A4 enzyme assay, luciferin luminescence; series mostly up to 57.4 µM
Cytochrome P450 3A4 (Homo sapiens), sequence (P08684 whole entry, looked up): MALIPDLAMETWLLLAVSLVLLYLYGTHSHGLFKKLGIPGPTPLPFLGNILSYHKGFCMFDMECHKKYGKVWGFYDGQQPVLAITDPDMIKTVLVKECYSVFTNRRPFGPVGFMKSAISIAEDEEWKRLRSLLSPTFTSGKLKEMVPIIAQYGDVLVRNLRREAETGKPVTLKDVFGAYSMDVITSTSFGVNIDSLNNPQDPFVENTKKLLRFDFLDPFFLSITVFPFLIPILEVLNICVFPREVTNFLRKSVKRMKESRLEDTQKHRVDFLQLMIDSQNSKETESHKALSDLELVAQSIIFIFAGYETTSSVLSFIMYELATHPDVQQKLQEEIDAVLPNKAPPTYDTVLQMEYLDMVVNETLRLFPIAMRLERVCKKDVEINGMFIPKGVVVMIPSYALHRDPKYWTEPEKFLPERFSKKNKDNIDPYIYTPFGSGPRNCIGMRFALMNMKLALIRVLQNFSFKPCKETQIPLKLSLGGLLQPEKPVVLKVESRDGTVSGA
Summary of the method: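 Luminescent CYP3A4 activity readout: compounds plus enzyme-substrate mix 10 min at room temperature, reaction started with NADPH regenerating system for 1 h, stopped with detection reagent, read after 20 min. Ketoconazole served as control.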

[2] = molecular target: Cytochrome P450 1A2 (Homo sapiens) (UniProt P05177); assay: p450-cyp1a2 (AID 410; calls by dose curve); conditions: recombinant CYP1A2, luciferin-ME demethylation, luminescence; series mostly up to 57 µM
Cytochrome P450 1A2 (Homo sapiens), sequence (P05177 whole entry, looked up): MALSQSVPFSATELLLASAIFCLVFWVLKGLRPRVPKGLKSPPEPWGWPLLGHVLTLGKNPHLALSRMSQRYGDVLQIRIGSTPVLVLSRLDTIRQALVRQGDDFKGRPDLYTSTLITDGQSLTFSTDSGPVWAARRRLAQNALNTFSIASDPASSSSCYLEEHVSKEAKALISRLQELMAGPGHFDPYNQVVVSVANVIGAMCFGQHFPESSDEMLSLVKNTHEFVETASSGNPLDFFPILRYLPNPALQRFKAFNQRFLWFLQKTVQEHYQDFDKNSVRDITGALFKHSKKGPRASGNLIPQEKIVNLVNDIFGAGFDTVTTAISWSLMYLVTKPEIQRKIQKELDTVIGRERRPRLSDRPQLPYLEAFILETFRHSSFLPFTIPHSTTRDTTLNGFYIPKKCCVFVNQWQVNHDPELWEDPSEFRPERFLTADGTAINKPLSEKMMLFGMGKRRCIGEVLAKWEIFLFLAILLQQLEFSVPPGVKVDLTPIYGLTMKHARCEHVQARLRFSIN
Summary of the method: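 Luminescent readout of luciferin formed from Luciferin-ME by human CYP1A2; data normalized against complete inhibition by 57 uM furafylline. Enzyme 20nM, substrate 100uM at Km, 100mM KPO4 buffer, 60 min reaction at room temperature.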

[3] = molecular target: DNA dC->dU-editing enzyme APOBEC-3G (Homo sapiens) (UniProt Q9HC16); assay: qHTS for inhibitors of Vif-A3G interactions: Validation (AID 588379); conditions: Vif-A3G protein interaction assay; series mostly up to 46.1 µM
DNA dC->dU-editing enzyme APOBEC-3G (Homo sapiens), sequence (Q9HC16 whole entry, looked up): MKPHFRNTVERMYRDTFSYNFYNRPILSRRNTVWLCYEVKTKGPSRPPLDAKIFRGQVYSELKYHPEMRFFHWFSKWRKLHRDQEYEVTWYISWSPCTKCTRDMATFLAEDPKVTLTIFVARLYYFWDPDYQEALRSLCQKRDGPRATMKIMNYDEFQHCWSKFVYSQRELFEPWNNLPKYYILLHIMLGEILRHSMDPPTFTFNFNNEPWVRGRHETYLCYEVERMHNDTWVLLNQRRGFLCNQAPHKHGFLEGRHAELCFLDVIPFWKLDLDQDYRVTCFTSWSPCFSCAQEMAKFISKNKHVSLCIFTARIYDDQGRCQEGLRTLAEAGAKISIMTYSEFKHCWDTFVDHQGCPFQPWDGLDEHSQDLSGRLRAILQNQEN
Summary of the method: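 HeLa cells stably expressing Vif and A3G-eYFP, 700 cells/well, incubated overnight at 37 deg C, then exposed to compound overnight at 37 deg C. Inhibition of Vif-mediated degradation read as increased yellow fluorescence (Ex 488/Em 500-530) by laser-scanning cytometry.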

[4] = test system: Zika virus NS2B-NS3 protease; assay: Primary screen GU AMC qHTS for Zika virus inhibitors (AID 1347154); conditions: Zika NS2B-NS3 unlinked protease, AMC fluorogenic substrate; series mostly up to 54.1 µM; also: nearly all actives have a fitted effect of over 70% in size
Summary of the method: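 Fluorogenic AMC-substrate cleavage by noncovalent NS2B-NS3 protease complex (25 nM, pH 8.0 Tris buffer with Tween 20) followed for 15 minutes at room temperature (~20% conversion). Percent inhibition from ex340/em450 signal change, fitted by 4-parameter Hill equation.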

[5] = Primary qHTS for small molecule stabilizers of the endoplasmic reticulum resident proteome: Secreted ER Calcium Modulated Protein (SERCaMP) assay (AID 1508630); conditions: SH-SY5Y GLuc-SERCaMP (Gaussia luciferase released on ER calcium loss) secretion, thapsigargin, luminescence; series mostly up to 38.4 µM
Summary of the method: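 GLuc-SERCaMP-expressing SH-SY5Y cells, pretreated 16 h with compound, are challenged with thapsigargin to empty ER calcium stores; after 4 h, coelenterazine is added directly to the medium and luminescence is imaged.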

Measured: Potency

C[N+](C)(C)CC(=O)[O-]
inactive: CP266 | CP297 | PC15 | PC49

CCCCNC(C)(C)[P+](=O)O
inactive: [1]

Clc1ccc([C@@H]2C[C@H]3CC[C@@H]2N3)cn1
inactive: [2] | [3] | [4] | [5]
